Compound activity (PubChem)
Tau fluor counter: Counterscreen qHTS for Inhibitors of Tau Fibril Formation, Fluorescence Polarization; tau K18 P301L Alexa594 fluorescence, heparin fibrillization; Potency, µM (doses to about 57.7 µM), for inactives: top-dose activity change, negative = decrease; 280,000 tested, 0.93% active; further: nearly all actives have a fitted effect of over 55% in size
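Human K18 P301L tau (15 uM unlabeled plus 0.24 uM Alexa 594-labeled, final) in 100 mM sodium acetate pH 7 was mixed with compound and 20 uM heparin and incubated 6 hr at 37 C.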
GoLoco inh red: qHTS Assay for Inhibitors of RGS12 GoLoco Motif Activity (Red Fluorophore) | 230,000 tested, 0.44% active | Potency, µM (series often up to 61.6 µM), for inactives: top-dose activity, negative = inhibition, actives largely listed as inhibitors | Gai1:RGS12 GoLoco peptide FP, rhodamine, 10 min | Guanine nucleotide-binding protein G(i) subunit alpha-1 (Homo sapiens), P63096 | AID 880, 2007; active means well fitted inhibition curve with a large enough effect, not every such curve was filed as active; inactive means no such curve, though single readings can be large or run the other way; further: nearly all actives have a fitted effect of over 30% in size
TR SRC2 fluor cs: Total Fluorescence Counterscreen for Inhibitors of the Interaction of Thyroid Hormone Receptor and Steroid Receptor Coregulator 2; TRb/SRC2 Texas Red total fluorescence interference; Potency, µM (doses to about 106 µM), inactives show at the top dose fluorescence change, negative = quenching; 280,000 tested, 0.29% active; active means well fitted curve in either direction with a large enough effect; inconclusive means small, poorly fitted or top-dose-only effect
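Flags fluorescent or light-absorbing compounds by total fluorescence, S + 2P, at 555 nm excitation and 632 nm emission. Mixture: 20 nM Texas Red SRC2 peptide, 0.6 uM human TRb LBD, 1 uM T3, 5% DMSO; compound exposure 5 h at ambient temperature.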
Tau ThT inhib: qHTS for Inhibitors of Tau Fibril Formation, Thioflavin T Binding | Potency, µM (doses to about 57.4 µM), for inactives: top-dose activity, negative = inhibition, most hits filed as inhibitors | 270,000 tested, 2.1% active | Microtubule-associated protein tau (Homo sapiens), P10636 | recombinant tau K18 P301L (four-repeat tau fragment), heparin-induced fibrillization, ThT fluorescence; further: nearly all actives have a fitted effect of over 55% in size
Target sequence (P10636 561-689 P618L limits assumed): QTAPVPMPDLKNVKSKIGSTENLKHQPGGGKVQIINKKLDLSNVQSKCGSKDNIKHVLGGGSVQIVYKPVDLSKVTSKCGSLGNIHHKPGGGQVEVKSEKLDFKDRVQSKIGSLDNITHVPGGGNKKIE
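Recombinant human tau K18 fragment […] carrying P301L, 15 uM unlabeled plus 0.24 uM Alexa 594-labeled, was fibrillized with 20 uM heparin in 100 mM sodium acetate pH 7 for 6 hr at 37 C; 30 uM ThT fluorescence read after 1 hr.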
Tau FP inhib: qHTS for Inhibitors of Tau Fibril Formation, Fluorescence Polarization. K18 P301L tau heparin fibrillization, Alexa594 FP, 6 h. Microtubule-associated protein tau (Homo sapiens), P10636. AID 1468, 2008. Potency, µM (top dose mostly 57.7 µM), without a hit: at the top dose activity, negative = inhibition, most hits filed as inhibitors. 280,000 tested, 0.39% active; further: nearly all actives have a fitted effect of over 55% in size
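Read-out: fluorescence polarization of Alexa 594-labeled tau (0.24 uM), 555 nm excitation, 632 nm emission. Mixtures held 15 uM unlabeled K18 P301L, compound and 20 uM heparin, pH 7 acetate buffer, incubated 6 hr at 37 C.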
TRb SRC2 PPI: qHTS for Inhibitors of the Interaction of Thyroid Hormone Receptor and Steroid Receptor Coregulator 2 | 280,000 tested, 0.065% active | Thyroid hormone receptor beta (Homo sapiens), P10828 | TRbeta-SRC2 peptide binding, fluorescence polarization; receptor liganded with 1 µM T3 | Potency, µM (top dose mostly 106 µM), inactives show at the highest dose activity change, negative = inhibition, actives largely listed as inhibitors;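 further: plate controls were bound peptide for no effect and peptide without receptor for full effect; nearly all actives have a fitted effect of over 50% in size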
Target sequence (P10828 whole entry, looked up): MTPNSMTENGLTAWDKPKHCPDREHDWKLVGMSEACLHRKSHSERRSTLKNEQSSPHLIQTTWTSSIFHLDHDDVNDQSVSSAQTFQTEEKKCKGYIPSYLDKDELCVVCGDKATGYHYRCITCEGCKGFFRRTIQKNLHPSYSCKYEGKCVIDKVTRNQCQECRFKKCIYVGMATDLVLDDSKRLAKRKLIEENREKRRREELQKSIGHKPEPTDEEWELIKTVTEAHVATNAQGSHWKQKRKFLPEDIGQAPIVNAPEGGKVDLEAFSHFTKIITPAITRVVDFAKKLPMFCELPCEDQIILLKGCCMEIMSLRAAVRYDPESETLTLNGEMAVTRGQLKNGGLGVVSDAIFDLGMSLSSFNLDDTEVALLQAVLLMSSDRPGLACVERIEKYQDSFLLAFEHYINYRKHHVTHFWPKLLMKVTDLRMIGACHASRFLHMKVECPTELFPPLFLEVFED
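A fluorescence polarization screen tested compounds at multiple concentrations against complex formation between 0.6 uM TRb ligand-binding domain and 20 nM Texas Red SRC2 peptide, with 1 uM T3 present; readout after 5 hr.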
The depositor's hits bear a star; ? = inconclusive; nt = not tested or not shown; [ ] = another dose, or the depositor's remark. Only some compounds are listed: those with a hit (about 3.2% of all), similar ones and a draw of the others. Unless noted, the call rests on the fitted dose curve; in most records, active means well fitted curve in the direction sought with a large enough effect; inconclusive means small, poorly fitted or top-dose-only effect, or another doubt; inactive means no such curve, though single readings can be large; an effect the other way counts as inactive or inconclusive. Unless noted, on the % scale 0 is the no-effect control and ±100 the full control effect; potency means the concentration at half of the fitted maximal effect.

SMILES	Tau fluor counter	GoLoco inh red	TR SRC2 fluor cs	Tau ThT inhib	Tau FP inhib	TRb SRC2 PPI
CCOc1cc(C=C(C(=O)OC)C(=O)OC)ccc1OCc1ccc([N+](=O)[O-])cc1	-26%	6%	-4%	13µM*	17%	-19%
O=C(CSc1nc(-c2ccccc2)[nH]c1-c1ccccc1)Nc1ccc2c(c1)OCCO2	10µM*[quencher]	nt	-2%	?	-14%	0%
CC#CCN1c2ccccc2[C@]23C[C@@H](C(=O)OC)N(S(=O)(=O)c4ccc(Br)cc4)C2=NC(C(=O)OC)=C(C(=O)OC)[C@H]13	-24%[11.6 µM]	-2%[14.2 µM]	-5%[11.2 µM]	-16%[11.5 µM]	-2%[11.6 µM]	6%[11.2 µM]
Cc1cc(C)c(NC(=O)Cn2c(=O)c3cccn3c3ccccc32)c(C)c1	?	nt	1%	?	7.9µM*	4%
O=C(N/N=C/c1ccc([N+](=O)[O-])o1)c1sc2ccccc2c1Cl	?	11%	0%	3.5µM*	-4%	5%
COc1ccc(Nc2cc(C(=O)NCCCN3CCN(C)CC3)c3ccccc3n2)c(OC)c1	-27%	-1%	-2%	?	12%	7%
CC[C@@]1([C@@H]2O[C@@H]([C@H]3O[C@@](O)(CO)[C@H](C)C[C@@H]3C)C[C@@H]2C)CC[C@@H]([C@]2(C)CCC3(C[C@H](O)[C@@H](C)[C@@H]([C@@H](C)[C@@H](OC)[C@H](C)C(=O)O)O3)O2)O1 (stereo partly specified)	nt	nt	-1%	nt	nt	1%
COCCCNC(=O)c1nn(C)c2c1CS(=O)(=O)c1ccccc1-2	-8%	nt	100µM*[quencher]	-10%	5%	-17%
COc1ccccc1/C=C/C=N/n1c(-c2n[nH]c3c2CCC3)n[nH]c1=S	?	8%	-2%	?	-10%	0%
Cc1[nH]nc(N)c1N=Nc1ccc(Br)cc1	?	5%	-1%	11µM*	6%	3%
COc1cc(O)c(NC(C)=O)c2nonc12	-15%	-23%	-2%	7.9µM*	?	-29%
N#CCCn1c(=O)c(-c2cccc(C#N)c2)nc2cnc(N3CCOCC3)nc21	nt	-9%	nt	nt	nt	nt
COc1ccc2nc(Nc3sc4c(c3C(N)=O)CCCC4)sc2c1	?	198%	?	7.1µM*	2%	-6%
COc1ccc2c(c1)C(=O)[C@@H](OC(=O)NS(=O)(=O)c1ccc(C)cc1)[C@H](c1ccc(OC)c(Br)c1)O2	-6%	-2%	0%	-8%	-2%	4%
O=c1[nH][nH]c(=S)c(=O)[nH]1	nt	1%[14.2 µM]	nt	nt	nt	nt
Cn1c(=O)c2[nH]c(N=Nc3ccc(N)cc3N)nc2n(C)c1=O	?	7%	-5%	14µM*	-9%	3%
N#CC1=C(N)NC(SCC(=O)O)=C(C#N)C12CCCC2	-13%	32%	0%	?	-3%	-12%
COc1ccc(/C=N/Nc2nc(C)c([N+](=O)[O-])c(N(C)c3ccccc3)n2)cc1OC	-19%	6%	-5%	?	0%	-1%
CC1(C)CCC[C@@](C)([C@H]2CC[C@]3(C)[C@@H]2[C@H](O)C[C@@H]2[C@@]4(C)CC[C@H](O)C(C)(C)[C@@H]4[C@@H](O)C[C@]23C)O1	-14%	3%	0%	-15%	1%	-3%
COc1ccc2[nH]cc(CCO)c2c1	-7%	-1%	0%	-7%	6%	-2%
CCOc1ccc(NC(=O)c2c(NCc3cccnc3)sc3c2CCC(C)C3)cc1 (stereo unspecified)	?	nt	-16%	16µM*	-11%	-7%
O=[N+]([O-])c1ccc(COc2ccc(-c3[nH]ncc3-c3ccc(Cl)cc3)c(O)c2)cc1	2%	-19%	-103%[53 µM]	5%	-2%	74%[53 µM]
Cc1cc(C)nc(NN2C(=O)/C(=C/c3ccccc3)SC2=S)n1	-14%	24%	0%	?	-3%	-2%
O=C1CCC=C1C(O)CCc1ccccc1 (stereo unspecified)	-6%	-5%	0%	-2%	-5%	5%
Cc1cccc(N=C2NN=C(c3ccccc3F)CS2)c1C	?	4%	-3%	?	-7%	1%
SMILES	Tau fluor counter	GoLoco inh red	TR SRC2 fluor cs	Tau ThT inhib	Tau FP inhib	TRb SRC2 PPI
C=CC[C@@H]1C=C[C@H](O/N=C2\c3cc(OC)ccc3O[C@H](c3cccc(OC)c3)[C@H]2O)[C@H](CO)O1	-9%[11.6 µM]	nt	-54%[11.2 µM]	-5%[11.5 µM]	-7%[11.6 µM]	-14%[11.2 µM]
CC(=O)c1cc(NC(=O)c2ccc(Cl)cc2)c(=O)oc1/C=C/N(C)C	-27%	8%	-2%	10µM*	?	-16%
C=C1c2cccc(C(F)(F)F)c2O[C@H](C(=O)OCC)[C@@H]1CCCCCC	-16%[81.3 µM]	1%[88.7 µM]	0%	-7%[81.4 µM]	-2%[81.3 µM]	10%
Cc1cc2ccccn2c1C(=O)c1ccc(NN)c([N+](=O)[O-])c1	?	4%	-3%	10µM*	4%	2%
CCOC(=O)CN1C(=O)Nc2ccc(Br)cc2C1c1ccccc1 (stereo unspecified)	-14%	-18%	-2%	-14%	0%	-6%
COc1ccc(SCC(Cc2ccccc2)N2CCN(CC(C)C)CCC2=O)cc1 (stereo unspecified)	nt	nt	-2%	nt	nt	0%
Cc1ccc2[nH]cc(C(c3ccccc3)c3cccs3)c2c1 (stereo unspecified)	7.9µM*[quencher]	nt	-2%	?	?	-11%
O=C(CSc1nnc(Cc2csc(Nc3cccc(Cl)c3)n2)o1)N1CCc2ccccc21	7.1µM*[quencher]	2%	-4%	?	6%	3%
CCCCNc1nc2c(c(=O)n(Cc3ccc(Cl)c(Cl)c3)c(=O)n2C)n1C	11µM*[quencher]	nt	-1%	?	?	-1%
CC(C)CCNC(=O)c1ccc2c(SCC(=O)O)c3c(nc2c1)CCCC3	-8%	10%	-1%	?	11%	-10%
CCCC(=O)N(C1CC(C)C(C#N)(C#N)C1(C#N)C#N)N(C)C (stereo unspecified)	-1%	11µM*	1%	?	?	10%
Cc1ccc(NC(=S)NC(=O)c2ccc(-c3ccc(Cl)cc3)o2)c(O)c1	5%	25%	2%	11%	9%	4%
CN(C)c1cc(N/N=C/c2ccc(Cl)cc2)nc(N(C)C)n1	?	3%	-1%	14µM*	-19%	1%
O=C(NC(Cc1c[nH]c2ccccc12)C(=O)Nc1ccc(OC(F)(F)F)cc1)c1cccs1 (stereo unspecified)	7.9µM*[quencher]	-6%	-6%	-3%	?	-3%
O=C(O)c1ccc(/C=C2\SC(=S)N(Nc3ccccc3)C2=O)cc1	?	1%	-2%	?	-17%	7%
